Measured values taken from PubChem BioAssay (Tox21).
Where “and” joins values, the source holds several entries; their conditions need not be identical. Equal entries are not always repeated. Records with an inconclusive call do not appear. A structure can be active in one record and inactive in another. Calls of active or inactive are those of the source. Unless noted, calls follow the shape of the dose curve; as a rule, active = well fitted curve in the direction sought with a large enough effect in the repeat runs; inconclusive = weak or mixed curves; inactive = no such curve, though single readings can be large; an effect the other way counts as inactive or inconclusive.

Columns and labels:
[1] = qHTS RealTime-Glo MT Cell Viability Assay in HEK293 cells - 0 hour (AID 1224880); also: top concentration of the series differs between compounds; nearly all actives have a fitted effect of over 45% in size
How it was run: (§1)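 HEK293 cells mixed with RealTime-Glo reagents (NanoLuc plus cell-permeant prosubstrate) at 600 cells/well, preincubated 5 h at 37 C/5% CO2, then given 23 nL compound in DMSO. Nonlytic luminescence from viable cells was read at 0, 8, 16, 24, 32 and 40 h.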

[2] = A CellTox Green Cytotoxicity Assay to monitor cytotoxicity in HepG2 cells - 0 hour (AID 1224882); also: nearly all actives have a fitted effect of over 35% in size
How it was run: (§2)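 HepG2 cells were seeded together with the CellTox Green dye at 600 cells/well, left 5 h at 37 C/5% CO2, then given compounds in DMSO. Fluorescence from dye bound to dead-cell DNA was read repeatedly over 40 h of treatment at 37 C.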

[3] = A CellTox Green Cytotoxicity Assay to monitor cytotoxicity in HEK293 cells - 8 hour (AID 1224884); also: nearly all actives have a fitted effect of over 35% in size
How it was run: (§3)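 HEK293 cells premixed with CellTox Green dye were seeded at 600 cells/well and left 5 h at 37 C/5% CO2 before pin transfer of 23 nL compound in DMSO. Fluorescence from dye bound to dead-cell DNA was read during 40 h treatment.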

[4] = qHTS RealTime-Glo MT Cell Viability Assay in HepG2 cells - 16 hour (AID 1224885); also: nearly all actives have a fitted effect of over 50% in size
How it was run: (§4)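 Luminescence read-out: viable HepG2 cells reduce a prosubstrate to a NanoLuc substrate, giving a signal proportional to live cell number. Reads taken at 0, 8, 16, 24, 32 and 40 h of compound exposure at 37 C.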

[5] = qHTS RealTime-Glo MT Cell Viability Assay in HEK293 cells - 24 hour (AID 1224886); also: top concentration of the series differs between compounds; nearly all actives have a fitted effect of over 50% in size
How it was run: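 Nonlytic real-time viability readout: viable cells convert prosubstrate to NanoLuc substrate, giving luminescence proportional to live cell number. HEK293, 600 cells/well, compound added after 5 h, continuous culture at 37 C.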

[6] = qHTS RealTime-Glo MT Cell Viability Assay in HEK293 cells - 8 hour (AID 1224887); also: top concentration of the series differs between compounds; nearly all actives have a fitted effect of over 50% in size
How it was run: as §1

[7] = A CellTox Green Cytotoxicity Assay to monitor cytotoxicity in HEK293 cells - 16 hour (AID 1224888); also: nearly all actives have a fitted effect of over 35% in size
How it was run: as §3

[8] = qHTS RealTime-Glo MT Cell Viability Assay in HepG2 cells - 0 hour (AID 1224889); also: nearly all actives have a fitted effect of over 50% in size
How it was run: as §4

[9] = A CellTox Green Cytotoxicity Assay to monitor cytotoxicity in HepG2 cells - 8 hour (AID 1224890); also: nearly all actives have a fitted effect of over 45% in size
How it was run: as §2

[10] = qHTS assay to identify small molecule antagonists of the androgen receptor (AR) signaling pathway using the MDA cell line in the presence of 0.5 nM R1881 - cell viability counter screen (AID 1259242); also: nearly all actives have a fitted effect of over 45% in size
How it was run: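 MDA-kb2 cells (human breast carcinoma, stably carrying MMTV-luciferase reporter) were exposed to compounds with 0.5 nM R1881 (final) for 16 hr at 37C, 0% CO2; viability then read as live-cell protease fluorescence (CellTiter-Fluor, 30 min) in the same wells.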

[11] = biological target: Androgen receptor (Homo sapiens) (UniProt P10275); experiment: qHTS assay to identify small molecule antagonists of the androgen receptor (AR) signaling pathway using the MDA cell line in the presence of 0.5 nM R1881 (AID 1259243)
How it was run: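 MDA-kb2 human breast carcinoma cells carrying an MMTV-luciferase reporter (AR- and GR-responsive) were plated, rested 5 hr at 37C, dosed with compounds, then stimulated with 0.5 nM R1881 (final) for 16 hr; luminescence was read after ONE-Glo.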

[12] = biological target: Estrogen receptor (Homo sapiens) (UniProt P03372); experiment: qHTS assay to identify small molecule antagonists of the estrogen receptor alpha (ER-alpha) signaling pathway using the BG1 cell line in the presence of 0.1 nM 17-beta-estradiol (AID 1259244); also: nearly all actives have a fitted effect of over 50% in size
How it was run: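 VM7Luc4E2 cells (endogenous full-length ER-alpha, stable 4xERE-luciferase) were grown 5 days in phenol red-free medium with charcoal-stripped FBS, then exposed 22 h at 37C to compounds plus 0.1 nM (final) 17beta-estradiol; ONE-Glo luminescence read-out.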

[13] = qHTS assay to identify small molecule phospholipidosis (PLD) inducers (AID 1259344; active = well fitted curve in the direction sought with a large enough effect; an effect the other way counts as inactive or inconclusive)
How it was run: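 Quantitative HTS in HepG2: compound plus LipidTOX Red dye for 24 h, paraformaldehyde fixation with Hoechst 33342, widefield high-content imaging; amiodarone as positive and DMSO as negative control.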

[14] = qHTS assay to identify small molecule HDAC inhibitors - cell viability counter screen (AID 1259365)
How it was run: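 After overnight seeding at 1,500 cells per well, wild-type HCT-116 cultures took up compounds in DMSO for 2hr at 37 C. Viable cell content came from luminescence with CellTiter-Glo.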

[15] = qHTS assay to identify small molecule agonists of the sonic hedgehog signaling (Shh) pathway - cell viability counter screen (AID 1259366); also: nearly all actives have a fitted effect of over 50% in size; also: potency is read from the fitted curve at half-maximal effect
How it was run: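 Same-well cytotoxicity read. Gli1-Luc reporter 3T3 cells; compounds 24hr, 37C/5% CO2; CellTiter-Fluor fluorescence.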

[16] = qHTS assay to identify small molecule antagonists of the sonic hedgehog signaling (Shh) pathway - cell viability counter screen (AID 1259367); also: nearly all actives have a fitted effect of over 55% in size; also: potency is read from the fitted curve at half-maximal effect
How it was run: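 Seed 3T3 Gli1-Luc cells at 2,000 per well; incubate 4 hr; add compound in DMSO, then conditioned medium; incubate at 37C with 5% CO2; add CellTiter-Fluor after 23 hr; read fluorescence 1 hr later.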

[17] = A CellTox Green Cytotoxicity Assay to monitor cytotoxicity in HEK293 cells - 32 hour (AID 1224881); also: nearly all actives have a fitted effect of over 40% in size
How it was run: as §3

[18] = A CellTox Green Cytotoxicity Assay to monitor cytotoxicity in HepG2 cells - 32 hour (AID 1224883); also: nearly all actives have a fitted effect of over 50% in size; also: potency is read from the fitted curve at half-maximal effect
How it was run: as §2

[19] = qHTS assay to identify small molecule HDAC inhibitors (AID 1259364); also: nearly all actives have a fitted effect of over 45% in size; also: potency is read from the fitted curve at half-maximal effect
How it was run: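 Wild-type HCT-116 cells were plated overnight, exposed to compounds for 2 h at 37 °C, then given HDAC-Glo class I/II luminogenic reagent for 30 min at room temperature before luminescence was read.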

[20] = qHTS assay to identify small molecule antagonists of the estrogen receptor alpha (ER-alpha) signaling pathway using the BG1 cell line in the presence of 0.1 nM 17-beta-estradiol - cell viability counter screen (AID 1259241); also: nearly all actives have a fitted effect of over 40% in size
How it was run: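 Estradiol-stimulated (0.1 nM) VM7Luc4E2 cells exposed to compounds 22 hr; viability measured by fluorescence of cleaved CellTiter-Fluor substrate after 30 min.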

Measured: Potency

Chain of Estrogen receptor (Homo sapiens) (P03372 whole entry, looked up): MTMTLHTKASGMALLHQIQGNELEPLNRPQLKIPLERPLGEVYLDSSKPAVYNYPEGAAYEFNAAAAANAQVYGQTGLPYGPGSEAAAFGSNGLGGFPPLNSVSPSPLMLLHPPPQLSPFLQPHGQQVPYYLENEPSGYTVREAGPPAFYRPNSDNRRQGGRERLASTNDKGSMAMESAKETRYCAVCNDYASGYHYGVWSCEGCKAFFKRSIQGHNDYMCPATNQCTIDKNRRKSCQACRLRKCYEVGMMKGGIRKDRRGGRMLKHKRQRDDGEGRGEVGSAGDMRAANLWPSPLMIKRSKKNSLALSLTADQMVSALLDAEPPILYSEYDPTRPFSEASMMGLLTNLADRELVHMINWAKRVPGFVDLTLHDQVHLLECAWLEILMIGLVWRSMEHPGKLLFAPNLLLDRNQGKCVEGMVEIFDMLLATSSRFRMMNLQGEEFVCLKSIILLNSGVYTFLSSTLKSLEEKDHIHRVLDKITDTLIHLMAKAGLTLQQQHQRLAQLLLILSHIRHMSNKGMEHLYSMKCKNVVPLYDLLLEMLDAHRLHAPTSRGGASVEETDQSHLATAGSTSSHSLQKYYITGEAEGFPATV
Chain of Androgen receptor (Homo sapiens) (P10275 whole entry, looked up): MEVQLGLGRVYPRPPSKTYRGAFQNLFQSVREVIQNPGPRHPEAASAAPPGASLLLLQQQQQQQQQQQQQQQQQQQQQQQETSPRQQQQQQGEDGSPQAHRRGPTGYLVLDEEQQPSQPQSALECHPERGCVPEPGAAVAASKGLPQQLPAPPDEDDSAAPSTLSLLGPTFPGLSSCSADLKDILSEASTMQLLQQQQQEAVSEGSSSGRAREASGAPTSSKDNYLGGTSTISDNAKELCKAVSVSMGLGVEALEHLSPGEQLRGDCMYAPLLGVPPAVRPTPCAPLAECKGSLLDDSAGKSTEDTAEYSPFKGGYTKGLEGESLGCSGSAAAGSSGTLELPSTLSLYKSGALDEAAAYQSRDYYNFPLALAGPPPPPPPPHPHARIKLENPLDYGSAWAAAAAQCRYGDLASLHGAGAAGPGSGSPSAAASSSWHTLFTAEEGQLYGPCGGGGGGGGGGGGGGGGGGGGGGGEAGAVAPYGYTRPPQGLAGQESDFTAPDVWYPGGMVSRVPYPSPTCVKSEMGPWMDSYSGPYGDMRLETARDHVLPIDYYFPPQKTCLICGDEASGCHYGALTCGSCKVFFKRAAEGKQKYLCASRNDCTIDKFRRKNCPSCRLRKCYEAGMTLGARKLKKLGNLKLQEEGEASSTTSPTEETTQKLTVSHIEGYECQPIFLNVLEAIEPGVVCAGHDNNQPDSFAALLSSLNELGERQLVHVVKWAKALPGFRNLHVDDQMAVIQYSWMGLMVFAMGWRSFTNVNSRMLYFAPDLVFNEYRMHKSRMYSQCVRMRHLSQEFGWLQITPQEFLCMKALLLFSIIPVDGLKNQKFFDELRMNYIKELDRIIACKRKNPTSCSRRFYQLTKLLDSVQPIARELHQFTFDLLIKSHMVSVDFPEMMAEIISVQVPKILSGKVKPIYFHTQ

c1cc2ccc3cccc4ccc(c1)c2c34
active: [11] 16.1 µM
not listed: [17] | [18] | [19] | [20]
inactive: all other assays above

CC(c1ccc(O)cc1)(c1ccc(O)cc1)c1ccc(O)cc1
active: [15] 61.1 µM
inactive: [17] | [2] | [18] | [3] | [4] | [7] | [9] | [10] | [19] | [14]

CCCCOC(=O)c1ccccc1C(=O)OCc1ccccc1
inactive and 48.6 µM (active): [16]
inactive and 17.2 µM (active): [19]
not listed: [5] | [6] | [7] | [11] | [12] | [13] | [17]
inactive: all other assays above

COC1=CC(=O)O[C@@H](CCc2ccccc2)C1
active: [11] 40.1 µM
not listed: [1] | [12] | [13] | [15] | [19] | [20]
inactive: all other assays above

O=C(O)CC(Cl)C(=O)O (centres undefined)
not listed: [11] | [12] | [13] | [17] | [18] | [20]
inactive: all other assays above

Clc1ccc(C(OCCN2CCCCC2)c2ccccc2)cc1 (centres undefined)
not listed: [1] | [5] | [11] | [17] | [18] | [19]
inactive: all other assays above

NC(=O)CI
inactive: [1] | [2] | [6] | [10] | [12] | [14] | [15] | [16]
active: [19] 54.9 µM

CN1[C@@H]2CC[C@H]1CC(OC(=O)c1cc(Cl)cc(Cl)c1)C2 (some centres undefined)
active: [18] 23.9 µM
not listed: [4] | [5] | [11] | [13] | [15] | [16] | [17] | [19]
inactive: all other assays above

CC(O)(CS(=O)(=O)c1ccc(F)cc1)C(=O)Nc1ccc(C#N)c(C(F)(F)F)c1 (centres undefined)
inactive: [2] | [18] | [3] | [9] | [20] | [10] | [13] | [19] | [14] | [15] | [16]
